An excerpt weighted towards active compounds, which were near 17% of everything screened.
DT40 TDP1 no CPT – qHTS for Inhibitors of human tyrosyl-DNA phosphodiesterase 1 (TDP1): qHTS in cells in absence of CPT; Potency, µM (top dose mostly 46.2 µM), inactives show at the highest dose activity change, negative = growth inhibition, actives largely listed as inhibitors; 420,000 compounds, 15% hits; AID 686978, 2013; DT40 Tdp1-/- hTDP1 cells, no CPT, ATP luminescence, 48 h; also: % is scaled to controls: 0 for no effect and ±100 for the full control effect; nearly all actives have a fitted effect of over 55% in size
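Stably hTDP1-transfected Tdp1-null chicken DT40 cells were treated with library compounds minus camptothecin and grown for at least 48 hr at 37 °C, after which cellular ATP was quantified by luminescence.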
HepG2 tox – HepG2 cytotoxicity, counter-screen for TGF-b inhibitors; HepG2 CAGA-GFP viability, ATP luminescence, 18 h; Potency, µM (highest dose often 46.1 µM), inactives show at the top dose activity change, negative = cytotoxicity, hits mostly cytotoxic; 410,000 compounds, 0.76% hits; AID 588856
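CellTiter-Glo luminescence gave cytotoxicity after 18 hours at 37 degrees C. The cells were HepG2 CAGA-GFP in 1% FBS DMEM, stimulated with 500 pg/mL TGF-beta after compound addition. %Activity was normalised to no-cell wells (complete cell-killing) and DMSO (no toxicity), and curves were fitted and classified.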
ATXN2 expr inh – ATXN2 expression inhibition; HEK-293 ATXN2-luciferase reporter, luminescence, 24 h; AID 1745845; Potency, µM (series often up to 57 µM), for inactives: top-dose activity change, negative = inhibition, hits mostly inhibitors; 360,000 compounds, 0.72% hits; also: % is scaled to controls: 0 for no effect and ±100 for the full control effect; nearly all actives have a fitted effect of over 55% in size
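ATXN2-luciferase reporter cells (luciferase flanked by upstream and downstream ATXN2 gene portions) were treated 24 h at 37 °C with compounds at up to 57 uM. SteadyGlo luminescence gave expression; GF-AFC fluorescence gave viability.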
TGFb inhibitor – TGF-b pathway inhibition; HepG2 CAGA-GFP TGF-b/SMAD3 reporter, GFP fluorescence, 18 h; TGF-beta stimulated, 500 pg/mL final; 410,000 compounds, 1.2% hits; Potency, µM (series often up to 46.1 µM), for inactives: top-dose activity, negative = inhibition, usual class: inhibitors; also: % is scaled to controls: 0 for no effect and ±100 for the full control effect; nearly all actives have a fitted effect of over 65% in size
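Smad-responsive CAGA-GFP expression was quantified in HEPG2 cells exposed to compounds and 500 pg/mL final TGF-beta for 18 h at 37 degrees C; unstimulated wells defined full inhibition.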
DT40 TDP1 CPT – DT40-hTDP1 cell growth loss with CPT; chicken DT40 Tdp1-/-;hTDP1 cells + 20 nM CPT, ATP luminescence, 48 h; Potency, µM (series often up to 46.2 µM), for inactives: at the top dose activity change, negative = growth inhibition, hits mostly inhibitors; 420,000 compounds, 12% hits; AID 686979; also: % is scaled to controls: 0 for no effect and ±100 for the full control effect; nearly all actives have a fitted effect of over 55% in size
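Chicken DT40 Tdp1-/- cells stably complemented with human TDP1 were seeded at 400 cells/well in medium containing 20 nM camptothecin, exposed to pin-transferred compounds, and grown at 37 °C for at least 48 hr. Viability was read as ATP luminescence.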
ATXN viability – cell viability loss in ATXN counter-screen. S2 cells (HEK-293 line with an ATXN2-luciferase reporter) viability, CellTiter-Fluor protease fluorescence, 24 h. Potency, µM (highest dose often 56.7 µM), actives largely listed as cytotoxic. 400,000 compounds, 0.49% hits. AID 651635; also: nearly all actives have a fitted effect of over 40% in size
Active calls of the source: *; i = inactive; u = inconclusive; x = not tested or not shown. Calls follow the shape of the dose curve; as a rule, active = well fitted curve in the direction sought with a large enough effect; inconclusive = small, poorly fitted or top-dose-only effect, or another doubt; inactive = no such curve, though single readings can be large; an effect the other way counts as inactive or inconclusive. Potency is read from the fitted curve at half-maximal effect.

SMILES	DT40 TDP1 no CPT	HepG2 tox	ATXN2 expr inh	TGFb inhibitor	DT40 TDP1 CPT	ATXN viability
COc1cc(SC)ccc1C(=O)Nc1ccccn1	-29%	-16%	-22%	-13%	-12%	i
O=C(O)c1ccc(NC(=O)c2ccco2)c(NC(=O)c2ccco2)c1	-4%	-3%	4%	-18%	8%	i
COc1cc(SC)ccc1C(=O)Nc1cccc(C)n1	5.8µM*	-7%	9%	-14%	u	i
Cc1cc(C(=O)N2CCc3ccccc3C2)c(C)o1	u	0%	32%	-13%	16µM*	i
CCCCOCCCNC(=O)C[C@@H]1C[C@@]2(C(=O)OCC)CCC=C2N(CCC2=CCCCC2)C1=O	u	x	-14%	x	u	i
COc1ccc(CCNC(=O)Nc2cccs2)c(OC)c1	-1%	-4%	13%	0%	-8%	i
Cc1coc2c1C(=O)C(=O)c1c-2ccc2c1CCCC2(C)C	1.3µM*	-32%	12%	u	0.82µM*	i
Cc1cc(C)c(-c2csc(NC(=O)/C=C/c3cccs3)n2)c(C)c1	18µM*	-6%	u	u	u	i
COc1ccc(C(=O)Cn2c(NCCO)nc3ccccc32)cc1OC	1%	4%	-8%	-1%	-11%	i
Nc1nnc(/C=C/c2ccccc2)s1	-4%	-36%	30%	-12%	11%	i
CC(C)C(=O)Nc1cccc(COc2ccc(CN(CCc3ccccc3)C(=O)OC(C)(C)C)cc2)c1	13µM*	-8%	-16%	-5%	26µM*	i
O=C(CSc1nnc2c(n1)[nH]c1ccccc12)Nc1ccc(N2CCOCC2)cc1	u	-8%	-5%	-20%	u	i
CC(=O)c1ccc(N2CCN(S(=O)(=O)c3ccc4c(c3)NC(=O)CO4)CC2)cc1	13%	-14%	-3%	-2%	-19%	i
Cc1ccccc1S(=O)(=O)N1C[C@H]2CON(C)[C@H]2C[C@H]1c1cccc(Oc2ccccc2)c1	18µM*	-24%	5%	26%	u	i
CCOC(=O)c1c(C)oc2nc(C)nc(NCc3ccc(OC)cc3OC)c12	13µM*	-18%	0%	5%	u	i
COCCN(Cc1ccccc1)C(=O)c1cccc(S(=O)(=O)N2CCN(Cc3ccccc3)CC2)c1	18µM*	-19%	x	-19%	u	i
CC(CC(=O)NC1CCCCC1)S(=O)(=O)c1ccc2c(c1)NC(=O)CO2 (stereo unspecified)	6%	5%	1%	4%	-10%	i
CCc1ccc(NC(=O)CSc2nc(-c3ccccc3)no2)cc1	u	-34%	x	u	u	x
O=C(NC1CC(=O)N(c2ccccc2)C1)C1CCCCC1 (stereo unspecified)	-16%	1%	x	9%	-3%	x
Cc1ccc(-c2csc(NCCn3c(-c4ccncc4)nc4cc(C(F)(F)F)ccc43)n2)cc1	u	-21%	-39%	3%	29µM*	i
Cc1cccc(/C=C/C(=O)c2cc(Br)ccc(=O)c2O)c1	3.3µM*	-29%	12%	u	3.3µM*	i

Bioassay records deposited in PubChem BioAssay by National Center for Advancing Translational Sciences (NCATS).
